{
  "source": "PubChem BioAssay",
  "note": "For some of these results: Potency and affinity values are given separately. Activity calls are given as the source filed them. A call without a number means that no potency is given here. No rule for the calls is given here.",
  "data": [
    {"molecular_target": "Plasmodium falciparum protein kinase 6 (PK6, PF3D7_1337100) (UniProt Q8IDW1)", "sequence (Q8IDW1 1-305)": "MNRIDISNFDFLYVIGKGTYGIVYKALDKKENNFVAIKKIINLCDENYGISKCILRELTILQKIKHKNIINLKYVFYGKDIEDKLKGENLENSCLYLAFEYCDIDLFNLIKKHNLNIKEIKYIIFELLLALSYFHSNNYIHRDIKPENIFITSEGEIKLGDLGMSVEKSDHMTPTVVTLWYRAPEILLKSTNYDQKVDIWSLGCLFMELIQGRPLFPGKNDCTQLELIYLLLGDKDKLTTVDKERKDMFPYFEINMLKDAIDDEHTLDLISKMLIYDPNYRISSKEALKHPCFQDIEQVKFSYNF", "assay": "PfPK6 kinase inhibitors, biochemical, TCAMS library (AID 1159586)", "details": "recombinant PfPK6, Kinase-Glo ATP depletion luminescence", "values": [
      {"molecule": "O=C(NCCc1ccccc1)N(Cc1ccccc1-c1cccc(CNCc2ccc3c(c2)OCO3)c1)C1CCN(Cc2ccccc2)CC1", "outcome": "inactive"},
      {"molecule": "CC(Oc1ccc(Cl)cc1)C(=O)N(C)C1CCN(CCCCCNC(=O)/C=C/c2ccc(Cl)c(Cl)c2)CC1", "note": "(stereo unspecified)", "outcome": "inactive"},
      {"molecule": "CCOc1cc(C)ccc1C1CCN(CCCCNC(=O)c2cccc(-c3ccc(C(F)(F)F)cc3)c2)CC1", "outcome": "inactive"},
      {"molecule": "c1ccc(CNc2nc(NCCc3cnc[nH]3)nc(N3CCCC4CCCCC43)n2)cc1", "note": "(stereo unspecified)", "outcome": "inactive"},
      {"molecule": "Cc1cc(NC(=O)c2ccsc2)ccc1OC1CCN(Cc2ccc(F)cc2)CC1", "outcome": "inactive"},
      {"molecule": "N=c1n(CCN2CCCCC2)c2ccccc2n1CC(O)c1cccc(Br)c1", "note": "(stereo unspecified)", "outcome": "inactive"},
      {"molecule": "COc1cccc(C(=O)NCCOc2ccccc2)c1Oc1ccccc1", "outcome": "inactive"}
    ]},
    {"molecular_target": "Protein kinase 7 (PK7), Plasmodium falciparum 3D7 (PF3D7_0213400) (UniProt Q7YTF7)", "sequence (Q7YTF7 1-343)": "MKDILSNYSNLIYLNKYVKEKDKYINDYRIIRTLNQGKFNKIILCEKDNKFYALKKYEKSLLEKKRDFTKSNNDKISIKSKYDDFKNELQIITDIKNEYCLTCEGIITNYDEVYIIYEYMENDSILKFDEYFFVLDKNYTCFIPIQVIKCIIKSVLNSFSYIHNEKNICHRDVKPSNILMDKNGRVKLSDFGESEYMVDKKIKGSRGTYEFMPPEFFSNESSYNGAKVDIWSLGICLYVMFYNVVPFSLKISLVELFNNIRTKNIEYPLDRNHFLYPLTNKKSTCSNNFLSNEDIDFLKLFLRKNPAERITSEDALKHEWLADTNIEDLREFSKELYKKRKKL", "assay": "inhibition of Plasmodium PK7 catalytic activity – biochemical, TCAMS antimalarial set, Kinase-Glo luminescence (AID 1159587)", "details": "recombinant PfPK7, Kinase-Glo ATP depletion luminescence", "values": [
      {"molecule": "COc1ccc2nccc([C@@H](O)CN3CCC(NCc4cc5ccccc5o4)CC3)c2c1", "outcome": "inactive"},
      {"molecule": "Oc1ccc(-c2cncc(NCc3ccc(F)c(F)c3)c2)cc1", "outcome": "inactive"},
      {"molecule": "Cc1cc(C(=O)Nc2ccc3c(ccn3C3CCCN(Cc4ccc(C(F)(F)F)cc4F)CC3)c2)no1", "note": "(stereo unspecified)", "outcome": "inactive"},
      {"molecule": "O=C(Nc1nc(-c2ccccn2)cs1)c1ccc(S(=O)(=O)N2CCc3ccccc32)cc1", "outcome": "inactive"},
      {"molecule": "Cc1cc(NC2CCCC2)nc(Nc2ccccc2F)n1", "outcome": "inactive"},
      {"molecule": "COc1ccc2nccc([C@@H](O)CN3CCC(NCCOc4cc(F)cc(F)c4)CC3)c2c1", "outcome": "inactive"},
      {"molecule": "CN1CCCN(Cc2cccc(-c3cccc(NS(=O)(=O)c4cccc5cccnc45)c3)c2)CC1", "outcome": "inactive"},
      {"molecule": "Cc1nc(-c2cccc(Nc3nccc(NCC(O)c4ccccc4C)n3)c2)cs1", "note": "(stereo unspecified)", "outcome": "inactive"},
      {"molecule": "N#Cc1cccc(Nc2nccc(NCC(O)c3ccccc3C(F)(F)F)n2)c1", "note": "(stereo unspecified)", "outcome": "inactive"},
      {"molecule": "CCCCNCc1ccc(-c2nc(CN(Cc3ccc(Cl)c(Cl)c3)C(=O)CN(C)C)cs2)cc1", "outcome": "inactive"},
      {"molecule": "COc1cc2nc(NCC3CCN(c4nc(N)c5cc(OC)c(OC)cc5n4)CC3)nc(N)c2cc1OC", "outcome": "inactive"},
      {"molecule": "CN1CCC(NCc2ccc(-c3ccc(S(=O)(=O)NCc4ccccc4)c(F)c3)cc2)CC1", "outcome": "inactive"},
      {"molecule": "O=C(Nc1cccc(-c2csc(-c3ccccc3)n2)c1)c1cccs1", "outcome": "inactive"},
      {"molecule": "CC(C)(C)Nc1cc(C2CC2)nc(-c2ccccn2)n1", "outcome": "inactive"},
      {"molecule": "CCOc1ccc(C=CC(=O)Nc2ccc3nc(N4CCOCC4)cc(C)c3c2)cc1OC", "outcome": "inactive"},
      {"molecule": "COC(=O)c1cccc(OCCNC2CCN(C[C@H](O)c3ccnc4ccc(OC)cc34)CC2)c1", "outcome": "inactive"},
      {"molecule": "Cc1noc(C)c1-c1cccc(CNCc2ccc(-c3ccc(-c4nc5ccccc5[nH]4)s3)cc2)c1", "outcome": "inactive"},
      {"molecule": "N=C(N)CCN(Cc1ccc(Cl)cc1)c1ccc(Cl)cc1", "outcome": "inactive"},
      {"molecule": "COc1ccc2c(NN=Cc3ccccc3F)ccnc2c1", "outcome": "inactive"},
      {"molecule": "FC(F)(F)c1ccc2nc(-c3ccc(-c4cccc(CNCc5ccccc5)c4)s3)[nH]c2c1", "outcome": "inactive"},
      {"molecule": "O=[N+]([O-])c1cc(C(c2ccc(O)c([N+](=O)[O-])c2)C(Cl)(Cl)Cl)ccc1O", "outcome": "inactive"},
      {"molecule": "N#Cc1ccc2c(c1)CCN(CCC1CCC(NC(=O)/C=C/c3cnc4ccccc4c3)CC1)CC2", "note": "(stereo unspecified)", "outcome": "inactive"},
      {"molecule": "Cn1c(NC(=O)C2CCC(CNC(=O)c3ccc(O)c(-c4cccc([N+](=O)[O-])c4)c3)CC2)nc2ccccc21", "note": "(stereo unspecified)", "outcome": "inactive"},
      {"molecule": "Fc1cccc(CNc2ncc(-c3ccsc3)c(-c3nccs3)n2)c1", "outcome": "inactive"},
      {"molecule": "Cc1cc(N[C@@H](CC(C)C)C(=O)NCc2cccc(F)c2)nc(Nc2ccccc2)n1", "outcome": "inactive"},
      {"molecule": "CCc1sc(N2CCN(C)CC2)nc1C(=O)NCCc1ccc(Cl)c(Cl)c1", "outcome": "inactive"},
      {"molecule": "COc1cc2nc(N3CCC(CCCC4CCNCC4)CC3)nc(NCc3ccccn3)c2cc1OC", "outcome": "inactive"},
      {"molecule": "O=C(NC1CCN(Cc2ccccc2O)C1)c1ccc(Cl)c(Cl)c1", "note": "(stereo unspecified)", "outcome": "inactive"},
      {"molecule": "CNC(=O)/C=C/c1cc(NC(=O)Nc2cc(C)nc3c(F)cccc23)ccc1OC", "outcome": "inactive"},
      {"molecule": "CCc1ccc(NC(=O)c2ccc(CN3CCCN(Cc4cccc(O)c4)CC3)cc2)cc1", "outcome": "inactive"},
      {"molecule": "CC(C)c1sc(-c2ccc(C(C)(C)C)cc2)nc1C(=O)NCCCN1CCCC1=O", "outcome": "inactive"},
      {"molecule": "NC(N)=Nc1nc(-c2cccc(NC(=O)Cc3ccccc3)c2)cs1", "outcome": "inactive"},
      {"molecule": "O=C(NCCc1ccccc1)N(Cc1ccccc1-c1cccc(CNCc2ccc3c(c2)OCO3)c1)C1CCN(Cc2ccccc2)CC1", "outcome": "inactive"},
      {"molecule": "CC(Oc1ccc(Cl)cc1)C(=O)N(C)C1CCN(CCCCCNC(=O)/C=C/c2ccc(Cl)c(Cl)c2)CC1", "note": "(stereo unspecified)", "outcome": "inactive"},
      {"molecule": "CCOc1cc(C)ccc1C1CCN(CCCCNC(=O)c2cccc(-c3ccc(C(F)(F)F)cc3)c2)CC1", "outcome": "inactive"},
      {"molecule": "c1ccc(CNc2nc(NCCc3cnc[nH]3)nc(N3CCCC4CCCCC43)n2)cc1", "note": "(stereo unspecified)", "outcome": "inactive"},
      {"molecule": "Cc1cc(NC(=O)c2ccsc2)ccc1OC1CCN(Cc2ccc(F)cc2)CC1", "outcome": "inactive"},
      {"molecule": "N=c1n(CCN2CCCCC2)c2ccccc2n1CC(O)c1cccc(Br)c1", "note": "(stereo unspecified)", "outcome": "inactive"},
      {"molecule": "COc1cccc(C(=O)NCCOc2ccccc2)c1Oc1ccccc1", "outcome": "inactive"}
    ]}
  ]
}
